Structures are written as SMILES. Inconclusive results are not listed. Values without a mark were called inactive. Active and inactive are the calls of the source. Calls follow the shape of the dose curve; as a rule, active = well fitted cell-killing curve with a large enough effect; inconclusive = small, poorly fitted or top-dose-only effect; inactive = no such curve, though single readings can be large or run the other way. Starred links: 1 amine or outer side, 2 acyl side, 3 side chain; linkers in the order of their positions; H or OH if unused. Positions of bridges follow the written chain, without caps; N, C: chain ends. Non-standard residues stand in square brackets, D forms with d. Residues, ends and D or L forms follow the SMILES beside them. Chains are numbered I, II in the order given. Actinocin(9to1) = Cc1c2oc3c(C)ccc(C(=O)[*:1])c3nc-2c(C(=O)[*:2])c(N)c1=O; NMeV = CN[CH](C(=O)O)C(C)C; Sar = CNCC(=O)O
Potency is read from the fitted curve at half-maximal effect.

The nature of the assay: Quantitative High-Throughput drug screen in 47 multiple myeloma cell lines against the NCATS MIPE library collection: JIM3_ECACC cell viability assay (AID 1918963; also: nearly all actives have a fitted effect of over 35% in size). As to conditions: JIM3 myeloma viability, CellTiter-Glo ATP, 48 h; series mostly up to 45.8 µM; viability, percent of control: at the top concentration. The source says:
PI: Beverly A. Mock Ph.D.
Laboratory of Cancer Biology and Genetics,
Center for Cancer Research, National Cancer Institute,
National Institute of Health, Bethesda, Maryland
Drug resistance and disease progression are common in multiple myeloma (MM) patients, underscoring the need for new therapeutic combinations. […] We hypothesized that effective combinations would reduce MYC expression and enhance p16 activity. […] These preclinical data identify potentially useful drug combinations for evaluation in drug-resistant MM and reveal potential mechanisms of combined drug sensitivity.
Described herein is the primary MIPE qHTS used to cherrypick compounds. Validated compounds were then further tested for potential synergistic activiy.
[1] Peat TJ, Gaikwad SM, Dubois W, Gyabaah-Kessie N, Zhang S, Gorjifard S, Phyo Z, Andres M, Hughitt VK, Simpson RM, Miller MA, Girvin AT, Taylor A, Williams D, D'Antonio N, Zhang Y, Rajagopalan A, Flietner E, Wilson K, Zhang X, Shinn P, Klumpp-Thomas C, McKnight C, Itkin Z, Chen L, Kazandijian D, Zhang J, Michalowski AM, Simmons JK, Keats J, Thomas CJ, Mock BA. Drug combinations identified by high-throughput screening promote cell cycle transition and upregulate Smad pathways in myeloma. Cancer Lett. 2023 Aug 1;568:216284. doi: 10.1016/j.canlet.2023.216284. Epub 2023 Jun 24. PMID: 37356470; PMCID: PMC10408729.
SEQUENCE No. (e.g., 1, 2, 3, etc.); […] (e.g., Cells, Incubation, Reagent, etc.); VALUE and DESCRIPTION.
1; Cells; 5 uL; white, solid bottom 1536-well Greiner assay plate.
2; Compounds; 23 nL; Kalypsis pin tool (Wako USA) equipped with a 1536-well pin head to transfer to the assay plates.
3; Incubation; 48 hours; 37C incubation.
4; Reagent;5uL; CellTiter Glo (Promega).
5; Detector; 425V; Luminescence; Viewlux PerkinElmer.
NOTES (numbers refer to Sequence numbers above)
1. The cell-based screening methods employed in this study were like those previously published. Briefly, the corresponding myeloma cell lines were screened in 1,536-well plates with 500 cells, 5-uL per well for inhibition of cell viability (assessed by measuring ATP levels with CellTiterGlo).
2. NCATS MIPE 4.0 library of approved and investigational drugs were added using the Kalypsis pin tool. Wells treated with DMSO only for 100% viability and media only wells for 0% viability were used as controls.
3. The assay plates were covered and incubated for 48 hours in a 37C, 5% CO2 incubator with controlled humidity.
4. After 48 hours, CellTilter-GloTM luminescent substrate mix (Promega) reagent was added to the assay plate and plates we incubated for 5 min at room temperature.
5. Signal was measured as median relative luminescence units on a ViewLux (PerkinElmer) multiplate reader.
[1] Heske CM, Davis MI, Baumgart JT, Wilson K, Gormally MV, Chen L, Zhang X, Ceribelli M, Duveau DY, Guha R, Ferrer M, Arnaldez FI, Ji J, Tran HL, Zhang Y, Mendoza A, Helman LJ, Thomas CJ. Matrix Screen Identifies Synergistic Combination of PARP Inhibitors and Nicotinamide Phosphoribosyltransferase (NAMPT) Inhibitors in Ewing Sarcoma. Clin Cancer Res. 2017 Dec 1;23(23):7301-7311. doi: 10.1158/1078-0432.CCR-17-1121. Epub 2017 Sep 12. PMID: 28899971; PMCID: PMC6636827.
In general terms: Cellular ATP, detected with luciferase, serves as a proxy for viable cell number.
With `C[C@H](NCc1ccc2c(c1)nc(NC(=O)c1ccc(-c3cn[nH]c3)s1)n2CCc1ccccc1)C(C)(C)C`, the Potency was 1480 nM (active). `O=S(=O)(O)CCSSCCS(=O)(=O)O`: the “viability, percent of control” value was 129%.

With `Cc1ccc([N+](=O)[O-])cc1S(=O)(=O)N(C)N=Cc1cnc2ccc(Br)cn12`, the Potency is 10.5 nM (active). `CN(N=O)C(=O)N[C@H]1C(O)OC(CO)[C@@H](O)[C@H]1O` (stereo not given in full): the “viability, percent of control” value was 101%. With `NC(=O)c1cccc(-c2cccc(OC(=O)NC3CCCCC3)c2)c1`, the “viability, percent of control” value is 130%. Regarding `O=C(C=CC#Cc1cccc(NS(=O)(=O)c2ccccc2)c1)NO`, the Potency was 5260 nM (active). On to `C[C@]12C=CC(=O)N[C@@H]1CC[C@H]1[C@H]3CC[C@@H](C(=O)Nc4cc(C(F)(F)F)ccc4C(F)(F)F)[C@@]3(C)CC[C@@H]12`, for which the “viability, percent of control” value is 100%. In the case of `CC(C)(N)c1ccc(-c2nc3ccccc3nc2-c2ccccc2)cc1`, the Potency was 18700 nM (active). On to `CON=C(C(=O)N[C@@H]1C(=O)N2C(C(=O)O)=C(Cn3ccc(=N)n3CCO)CS[C@H]12)c1csc(N)n1`, for which the “viability, percent of control” value was 119%. In the case of `c1ccc(CNc2nc(NCc3ccccc3)c3ccccc3n2)cc1`, the Potency was 16600 nM (active). Same read-out and setting: the figure for `COc1cc(OC)cc(-c2ccc3ncc4ccc(=O)n(-c5ccc(N6CCNCC6)c(C(F)(F)F)c5)c4c3c2)c1` is 10500 nM (active); for `O=C1NC(=O)C(=Cc2ccc3nccc(-c4ccncc4)c3c2)S1` it is 296 nM (active). Turning to `Cc1cn([C@@H]2O[C@H](CO)[C@@H](O)[C@H]2F)c(=O)[nH]c1=O`, the “viability, percent of control” value is 103%. As to `CCN(CC)CCNC(=O)c1c(C)[nH]c(C=C2C(=O)Nc3ccc(F)cc32)c1C`, the Potency was 2150 nM (active). Turning to `CC(=O)SCC(Cc1ccccc1)C(=O)NCC(=O)OCc1ccccc1` (stereo not given), the Potency is 3720 nM (active). As for `O=C(O)C=Cc1ccc(Cn2ccnc2)cc1`, the “viability, percent of control” value is 124%. `CC(C)(C)c1nc2c3cc[nH]c(=O)c3c3cc(F)ccc3c2[nH]1`: the Potency was 1870 nM (active).

For the compound `CCCCCCCCCCCCc1ccc(S(=O)(=O)Nc2nncs2)cc1`, the “viability, percent of control” value is 131%.

`COc1ccc(S(=O)(=O)Nc2cccnc2Nc2ccc(O)cc2)cc1`: the Potency is 52.6 nM (active). The same measure, in the same setting: the figure for `Cn1c(Nc2ccc(C(F)(F)F)cc2)nc2cc(Oc3ccnc(-c4ncc(C(F)(F)F)[nH]4)c3)ccc21` is 18700 nM (active); for `CC(C)(O)Cn1c(NC(=O)c2ccc(-c3cn[nH]c3)s2)nc2cc(CN3CCOCC3)ccc21` it is 1320 nM (active); for `CCCCCCCCc1ccc(CCC(N)(CO)CO)cc1` it is 13200 nM (active).

For the compound `CO[C@@H]1[C@@H](O)[C@H](O)[C@@H](n2c3c(Cl)cccc3c3c4c(c5c6cccc(Cl)c6[nH]c5c32)C(=O)NC4=O)O[C@@H]1CO`, the Potency was 1480 nM (active).

As to `CC(C)N(CC[C@H](c1ccccc1)c1cc(CO)ccc1O)C(C)C`, the “viability, percent of control” value was 132%. Take `CCOC(=O)C1=C(C)NC(=S)NC1c1cccc(O)c1` (stereo not given): the Potency is 37.2 nM (active). In the case of `CCCCCN=C(N)NN=Cc1c[nH]c2ccc(OC)cc12`, the Potency is 5260 nM (active). `COc1cc([C@@H]2c3cc4c(cc3[C@H](O)[C@H]3COC(=O)[C@@H]23)OCO4)cc(OC)c1OC`: the Potency was 118 nM (active).

Consider `O=C(O)c1ccc(Nc2ncc3c(n2)-c2ccc(Cl)cc2C(c2c(F)cccc2F)=NC3)cc1`, for which the Potency is 4690 nM (active). As for `COc1cccc2c1C(=O)c1c(O)c3c(c(O)c1C2=O)C[C@@](O)(C(=O)CO)C[C@@H]3O[C@H]1C[C@H](N)[C@H](OC2CCCCO2)[C@H](C)O1` (stereo not given in full), the Potency is 3720 nM (active).

Regarding `OCCN1C[C@H](O)[C@@H](O)[C@H](O)[C@@H]1CO`, the “viability, percent of control” value was 132%.

In the case of `C[C@@H](NCc1cc2ccccc2[nH]1)c1cccc2ccccc12`, the “viability, percent of control” value was 78.7%. For `Cc1c2oc3c(C)ccc(C(=O)NC4C(=O)NC(C(C)C)C(=O)N5CCCC5C(=O)N(C)CC(=O)N(C)C(C(C)C)C(=O)OC4C)c3nc-2c(C(=O)NC2C(=O)NC(C(C)C)C(=O)N3CCCC3C(=O)N(C)CC(=O)N(C)C(C(C)C)C(=O)OC2C)c(N)c1=O` (stereo not given) (I: TVP[Sar][NMeV] / II: TVP[Sar][NMeV]; ester I:1-I:C, II:1-II:C; linker I:N-II:N via Actinocin(9to1); configuration not given here), the “viability, percent of control” value was 2.55%. `CC(=O)N1CCN(c2ccc(OCc3nn(C)c(C)c3-c3cccc4c(CCCOc5cccc6ccccc56)c(C(=O)O)n(Cc5cccnc5)c34)cc2)CC1`: the Potency was 3320 nM (active). Regarding `CCC[C@H]1C[C@H](C(=O)N[C@@H]([C@@H]2O[C@@H](SC)[C@@H](O)[C@@H](O)[C@@H]2O)[C@H](C)Cl)N(C)C1`, the “viability, percent of control” value is 106%. In the case of `Oc1ccc(-c2ccc(-c3cc(Nc4cccc(CNC5CC5)c4)n[nH]3)cc2)c(O)c1`, the Potency is 1870 nM (active).

On to `O=C(NCc1ccccc1)[C@H](Cc1ccccc1)NC(=O)[C@@H]1O[C@@H]1C(=O)NCCc1ccc(O)cc1`, for which the “viability, percent of control” value is 115%. On to `COc1ccc2cc([S+]([O-])Cc3ncc(C)c(OC)c3C)nc2c1`, for which the “viability, percent of control” value is 94.8%. Consider `OC[C@@H](O)[C@@H](O)[C@H](O)[C@@H](O)CO`, for which the “viability, percent of control” value was 106%. Turning to `CCCc1nc(C(C)(C)O)c(C(=O)O)n1Cc1ccc(-c2ccccc2-c2nn[nH]n2)cc1`, the “viability, percent of control” value is 115%. `CC(=O)N[C@H]1[C@@H]([C@H](O)[C@H](O)CO)OC(C(=O)O)=C[C@@H]1N=C(N)N`: the “viability, percent of control” value was 120%.

For the origin of these results see PubChem BioAssay (NCATS).
